The results in this text go back to PubChem BioAssay (NCATS).

The nature of test [1]: Drug repurposing screens with cells derived from glioblastoma tumor samples (AID 1345199). For activity, negative = cell killing: % is set by controls: 0 for no effect and ±100 for the full control effect. For all read-outs here: nearly all actives have a fitted effect of over 40% in size. Note: potency is the fitted concentration of half-maximal effect. To be noted: GBM patient neurospheres viability, ATP luminescence, 48 h; for Potency: tumour line A. The method in brief: (§1)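 Primary testing used CD133+ neurospheres from four GBM patients, seven concentrations, 48 h exposure and ATP-based viability; confirmation added three slower-growing patient lines.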

In test [2] the test system is astro (control astrocytes). The description is as above. To be noted: viability, ATP luminescence, 48 h; series mostly up to 45.9 µM. The method in brief: as §1
The target of test [3] is Nuclear receptor subfamily 1 group I member 2 (Rattus norvegicus) (UniProt Q9R1A7). Put plainly: qHTS assay for small molecule activators of the rat pregnane X receptor (rPXR) signaling pathway (AID 651751; call rule not given here; note: 0% is about no effect). As to conditions: rPXR reporter cells, luciferase (One-Glo), 24 h. (In general: In qHTS, concentration-response curves come from the screen itself.)
Chain of Nuclear receptor subfamily 1 group I member 2 (Rattus norvegicus) (Q9R1A7 whole entry, looked up): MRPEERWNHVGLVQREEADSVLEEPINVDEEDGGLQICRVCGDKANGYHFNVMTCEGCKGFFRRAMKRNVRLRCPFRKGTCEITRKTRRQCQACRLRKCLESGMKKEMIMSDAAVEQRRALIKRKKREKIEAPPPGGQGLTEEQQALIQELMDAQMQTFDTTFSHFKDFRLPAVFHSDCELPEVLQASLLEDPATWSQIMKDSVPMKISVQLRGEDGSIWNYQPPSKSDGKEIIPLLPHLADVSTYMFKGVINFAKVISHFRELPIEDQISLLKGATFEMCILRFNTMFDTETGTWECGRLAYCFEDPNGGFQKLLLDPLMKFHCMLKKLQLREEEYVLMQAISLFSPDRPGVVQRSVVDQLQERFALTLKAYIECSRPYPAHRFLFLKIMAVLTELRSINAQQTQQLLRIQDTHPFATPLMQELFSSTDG
The nature of test [4]: qHTS assay for small molecule activators of the human pregnane X receptor (PXR) signaling pathway (AID 720659; call rule not given here; note: 0% is about no effect). As to conditions: DPX-2 HepG2 CYP3A4-luciferase, 24 h; series mostly up to 92.3 µM.
Test [5] can be described thus: qHTS assay to identify inhibitors of the type 1 interferon - major histocompatibility complex class I in skeletal muscle: Counter screen cell viability and HiBit confirmation (AID 1347412). Note: % is set by controls: 0 for no effect and ±100 for the full control effect; nearly all actives have a fitted effect of over 60% in size. As to conditions: iHSKM muscle cells + IFN-b, HiBiT or CellTiter-Glo, 24 h; Potency: HiBiT; Viability, at 45.9 µM (top of the series). The method in brief:
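Myoblasts (C25cl48, HLA-B HiBiT) seeded in medium without dexamethasone, IFN-b 4 ng/ml added except unstimulated columns; 1 hr later compounds pinned (12-pt 1:3, top 46 uM final). Incubated 24 hrs, lysed 10 min, luminescence measured.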

Setting [6] is: at 45.9 µM (top of the series), tumour line B.
Setting [7] is: at 45.9 µM (top of the series), tumour line D.
The mark [8] stands for this setting: at 46.1 µM (top of the series), tumour line C.
The mark [9] stands for this setting: at 99.2 µM (top of the series), tumour line C.
[10] abbreviates: at 91.6 µM (top of the series), tumour line B.

Values joined by “and” are separate entries in the source; they are usually repeats but may differ in a detail not shown here. Equal values may be shown once. Unmarked numbers belong to inactive results. Results filed as inconclusive are left out. The source holds several records for some structures; these can differ, active in one and inactive in another. Active and inactive are the calls of the source. Unless noted, calls come from the whole dose curve; as a rule, active = well fitted curve in the direction sought with a large enough effect; inconclusive = small, poorly fitted or top-dose-only effect, or another doubt; inactive = no such curve, though single readings can be large; an effect the other way counts as inactive or inconclusive.

`Cc1ncc(CO)c(CO)c1O`: the values for the activity, negative = cell killing in test [1] (setting [6]), in test [1] (setting [7]) and in test [1] (setting [8]) were 0.285%, -6.71% and 3.74%, respectively. Besides, the Potency entry in test [2] was “inactive”. Also, the max response in test [3] was -2.11%. In addition, the molecule was classed as inactive in test [4].

On to `CC(=O)O[C@@H]1C(=O)O[C@@H]2[C@H]1OC(=O)[C@@H]2OC(C)=O`, for which the activity, negative = cell killing in test [1] (setting [6]) was -13.4%; in test [1] (setting [7]), 5.03%; in test [1] (setting [8]), -4%. The Potency result in test [2] is “inactive”.

Turning to `NC(=O)COCCN1CCN(C(c2ccccc2)c2ccc(Cl)cc2)CC1` (stereo unspecified), the activity, negative = cell killing in test [1] (setting [6]) is -14%. For the same molecule, in test [1], the Potency was 5.01 µM (active). In addition, in test [2], the Potency result is “inactive”.

With `Oc1ccccc1`, the activity, negative = cell killing is 8.9% in test [1] (setting [6]), -14.6% in test [1] (setting [7]) and -15.8% in test [1] (setting [8]). In test [2], the Potency result is “inactive”. The max response in test [3] was -2.24% and -1.02% and -2.45%. Moreover, the outcome in test [4] was inactive.

Turning to `O=C(O)/C=C(\CC(=O)O)C(=O)O`, the values for the activity, negative = cell killing in test [1] (setting [6]) and in test [1] (setting [7]) were -11.5% and -18%, respectively. Besides, in test [1], the Potency was 20 µM (active). For the same molecule, the Potency result in test [2] was “inactive”.

As for `C[N+]1(C)CCC(OC(=O)C(O)(c2ccccc2)C2CCCC2)C1` (stereo unspecified), the activity, negative = cell killing in test [1] (setting [7]) is -7.1%; in test [1] (setting [8]) it was -3.15% and -15.3%. Besides, the Potency in test [1] was 11.2 µM (active). The Potency entry in test [2] was “inactive”.

As to `CCCCCC[C@@H](CCC)C(=O)O`, the activity, negative = cell killing in test [1] (setting [6]) was -11.8%; in test [1] (setting [7]) it was -7.11%; in test [1] (setting [8]) it was -6.46%. In addition, the Potency result in test [2] is “inactive”.

`O=C(Nc1ccc(Cl)cc1)Nc1ccc(Cl)c(Cl)c1`: the max response in test [3] was -12.4%. The molecule was called inactive in test [4].

`CC[N+]1(CC)CCC(=C(c2ccccc2)c2ccccc2)C1C` (stereo unspecified): the Potency result in test [2] was “inactive”.

`CCN(CC)CC(=O)OCC(=O)[C@@]1(O)CC[C@H]2[C@@H]3CCC4=CC(=O)CC[C@]4(C)[C@H]3[C@@H](O)C[C@@]21C`: the Potency entry in test [5] is “inactive”.

Regarding `CCCCCCCCCCCCCC[N+](C)(C)C`, the Potency in test [2] is 10 µM (active).

For `OCCOCCN1CCN(C(c2ccccc2)c2ccc(Cl)cc2)CC1` (stereo unspecified), in test [2], the Potency entry was “inactive”. Further, the max response in test [3] is -2.98%.

`N=C(N)c1ccc(OCCCOc2ccc(C(=N)N)cc2)cc1`: the Potency in test [2] was 11.2 µM (active).

As to `CCOC(=O)O[C@]1(C(=O)OCCl)CC[C@H]2[C@@H]3CCC4=CC(=O)C=C[C@]4(C)[C@H]3[C@@H](O)C[C@@]21C`, in test [5], the Potency entry is “inactive”.

As for `CC(C)(C)CC(=O)OCC(=O)[C@@]1(O)CC[C@H]2[C@@H]3CCC4=CC(=O)C=C[C@]4(C)[C@H]3[C@@H](O)C[C@@]21C`, the Potency result in test [5] was “inactive”.

As for `CCN(CC)CCOc1ccc(/C(=C(\Cl)c2ccccc2)c2ccccc2)cc1`, the Potency in test [2] is 17.8 µM (active). Besides, the Potency entry in test [5] was “inactive”.

As to `CC[N+](CC)(CC)CCOC(=O)C(C1CCCC1)C1CCCC1`, the Potency result in test [2] was “inactive”.

For `CCOC(=O)c1ccc(NC(=O)CN2CCCCC2)cc1`, in test [2], the Potency entry is “inactive”.

`O=C(Nc1ccc(Cl)cc1)Nc1ccc(Cl)c(C(F)(F)F)c1`: the Potency in test [2] is 10 µM (active).

On to `O=C1NC2CCCCN2C12CCN(CCCN1c3ccccc3CCc3ccc(Cl)cc31)CC2` (stereo unspecified), for which the Potency in test [2] is 20 µM (active).

Consider `CO[C@@H]1[C@@H](OC)[C@H](C)[C@@](O)(CC(=O)O)O[C@H]1[C@H](C)[C@H]1O[C@@]2(CC[C@@](C)([C@H]3CC[C@@](C)([C@@H]4O[C@@H]([C@H]5O[C@](C)(O)[C@H](C)C[C@@H]5C)C[C@@H]4OC4C[C@H](OC)[C@@H](OC)[C@H](C)O4)O3)O2)C[C@H](O)[C@H]1C` (stereo partly specified), for which, in test [2], the Potency was 1.58 µM (active).

For the molecule `Cc1cc(C(C)(C)C)c(O)c(C(C)(C)C)c1`, the activity, negative = cell killing in test [1] (setting [8]) is -15.8%. The Potency result in test [2] was “inactive”. Moreover, the max response in test [3] is -5.78% and 3.32%.

Turning to `Cc1cc(OCCOCC[N+](C)(C)Cc2ccccc2)ccc1C(C)(C)CC(C)(C)C`, the Potency in test [2] was 15.8 µM (active).

As for `Nc1cccc2c(N)cccc12`, in test [1] (setting [9]), the activity, negative = cell killing was -15.4%. For the same molecule, the Potency in test [1] is 15.8 µM (active). For the same molecule, the Potency entry in test [2] was “inactive”. The max response in test [3] is -7.42% and 6.55%.

Turning to `O=C1Nc2ccccc2C1(c1ccc(O)cc1)c1ccc(O)cc1`, the Potency entry in test [5] was “inactive”.

`CCCCCCCCCCCCCCCCCCNC(=O)OC1CCN(C(=O)OC[C@H](COC(=O)N(Cc2cccc[n+]2CC)C(=O)c2ccccc2OC)OC)CC1`: the Potency in test [2] is 10 µM (active).

Consider `C[C@H]1C[C@@H]2[C@H]([C@@H](O)C[C@@]3(C)[C@H]2CC[C@]3(O)C(=O)CO)[C@@]2(C)C=CC(=O)C=C12`, for which the Potency result in test [5] is “inactive”.

`CCCC(=O)c1cc(O)c(O)cc1O`: the activity, negative = cell killing in test [1] (setting [10]) is -19.8%; in test [1] (setting [9]) it was -23.6%. In addition, in test [3], the max response was -4.26%. In addition, in test [4], the outcome was inactive.

Turning to `CN1CCC(Nc2ncc3ncnc(Nc4ccc(F)c(Cl)c4)c3n2)CC1`, the Potency in test [2] is 17.8 µM (active).

As to `O=C1CC2(CCCC2)CC(=O)N1CCNCC1COc2ccccc2O1` (stereo unspecified), in test [2], the Potency result is “inactive”.

As for `CCCCCCCCCCCC[N+](C)(C)Cc1ccccc1`, the Potency in test [2] is 11.2 µM (active). Besides, the max response in test [3] was 0.668%. The molecule was called inactive in test [4].

For the molecule `O=C1NCCN1CCN1CCC(c2cn(-c3ccc(F)cc3)c3ccc(Cl)cc23)CC1`, the Potency in test [2] was 17.8 µM (active).

Turning to `Cc1c(C)c2c(c(C)c1OC(=O)CCC(=O)OCCO)CC[C@@](C)(CCC[C@H](C)CCC[C@H](C)CCCC(C)C)O2`, in test [2], the Potency was 12.6 µM (active).

`CO[C@@H]1[C@@H](O[C@@H]2O[C@H](C)[C@@H](O[C@H]3C[C@@](C)(O)[C@@H](O)[C@H](C)O3)[C@H](N(C)C)[C@H]2O)[C@@H](CC=O)C[C@@H](C)[C@@H](O[C@@H]2CC[C@H](N(C)C)[C@@H](C)O2)/C=C/C=C/C[C@@H](C)OC(=O)C[C@H]1OC(C)=O`: the activity, negative = cell killing in test [1] (setting [6]) is -18.6%. The Potency in test [1] is 15.8 µM (active). For the same molecule, the Potency result in test [2] was “inactive”.

With `CC(C(O)c1ccccc1)N(C)CCOC(c1ccccc1)c1ccccc1` (stereo unspecified), in test [2], the Potency entry was “inactive”.

With `OCc1c[nH]c2ccccc12`, the max response in test [3] is 0.925%. For the same molecule, the molecule was classed as inactive in test [4].

With `Nc1ccc(O)cc1`, the Potency in test [2] was 35.5 µM (active). For the same molecule, the max response in test [3] is 4.17%.

On to `CC(C)(C)c1ccc(O)c(O)c1`, for which, in test [2], the Potency entry was “inactive”. The max response in test [3] is -0.177% and 2.15%.

`O=[N+]([O-])c1ccc(O)c2ncccc12`: in test [2], the Potency was 3.55 µM (active).

Consider `CC(NCCC(c1ccccc1)c1ccccc1)c1ccccc1` (stereo unspecified), for which the Potency in test [2] was 25.1 µM (active).

Take `CCCCCCCCCCCCCCCC[N+](C)(C)Cc1ccccc1`: the Potency in test [2] is 12.6 µM (active).

As for `CC(C)(c1ccc(O)cc1)c1ccc(O)cc1`, the activity, negative = cell killing in test [1] (setting [10]) was -24%; in test [1] (setting [9]) it was -43.4%. Besides, the max response in test [3] was 7.46% and 2.86% and -5.15%.
